± gives the standard deviation.

For experiment [1], the system named is MILI (PIWIL2) piRISC loaded with piRNA #1 (26 nt). Nature of the experiment: pre-steady-state target cleavage rate (min^-1); guide: piRNA #1 5'p-UGAGGUAGUAGGUUGUAUAGUAUCCA; higher = faster piRNA-guided slicing of the target. As to conditions: auxiliary factor: 500 nM mouse GTSF1. The method in brief:
(§1)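 A transcribed, DNA-blocked target RNA library (0.1 nM) and 1 nM active affinity-purified piRISC bearing one synthetic guide were incubated in HEPES–potassium acetate buffer at 33 °C for 0–8 or 0–960 min, either with or without 500 nM GTSF1 partner protein. Uncleaved targets were sequenced, normalised to depth and to weakly complementary targets, and pooled over three trials, with k3 capped at 0.0001 min^-1. The pre-steady-state cleavage rate was derived with a burst-and-steady-state fit.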

The test system of experiment [2] is EfPiwi piRISC loaded with piRNA #1 (26 nt). Nature of the experiment: pre-steady-state target cleavage rate (min^-1); auxiliary factor: 500 nM Ephydatia muelleri Gtsf1; guide: piRNA #1 5'p-UGAGGUAGUAGGUUGUAUAGUAUCCA; MIWI and MILI are mouse PIWI proteins and EfPiwi is from a freshwater sponge; tags in brackets are library labels; higher = faster piRNA-guided slicing of the target. The method in brief: as §1

For the sequence GGAGUGGUUACUAAACAACCUACUACCUCA, the “pre-steady-state target cleavage rate” value in experiment [1] was 0.161 ± 0.0092; in experiment [2], 0.00439 ± 0.0033.
For GGAGAGAUACUAUACAACCUACUACCUCA the same measures were 0.202 ± 0.017 and 0.121 ± 0.054.
Regarding GGAGACCAUACUAUACAACGUACUUCCUCA, the “pre-steady-state target cleavage rate” value in experiment [1] worked out at 0.0304 ± 0.0072; in experiment [2], 0.00544 ± 0.0032.
For the sequence GGAGACCUUAGUAUACAACCUACUACCUCA, the entries for the “pre-steady-state target cleavage rate” value in experiment [1] and in experiment [2] were 0.0889 ± 0.0097 and 0.0563 ± 0.02, respectively.
GGAGAGGUUACUAUACAACCUUCUACCUCA: the “pre-steady-state target cleavage rate” value in experiment [1] was determined as 0.00963 ± 0.0021; in experiment [2], 0.00505 ± 0.0025.
With GGAGUGGAUACCAUACAACCUACUACCUCA, the “pre-steady-state target cleavage rate” value in experiment [1] stood at 0.231 ± 0.02; in experiment [2], 0.157 ± 0.051.
Take GGAGACCUAUGAUAUGUUGCUACUACCUA: the “pre-steady-state target cleavage rate” value in experiment [1] and in experiment [2] was below 0.0001 in each case.
For the sequence GGAGACCAUACUAUACUACCUAGUACCUCA, the “pre-steady-state target cleavage rate” value in experiment [1] is 0.0453 ± 0.0095; in experiment [2] it was 0.00377 ± 0.0033.
GGAGACCAUAGUAUACAACCUACUACCUGA: the “pre-steady-state target cleavage rate” value in experiment [1] was determined as 0.0652 ± 0.012; in experiment [2], 0.00396 ± 0.0018.
Take GGAGACGAUACUAUACAAGCUACUUCCUCA: the results for the “pre-steady-state target cleavage rate” value in experiment [1] and in experiment [2] were 0.167 ± 0.016 and 0.00404 ± 0.0021, respectively.
Take GGAGAGGAAACUAAACAACCUACUACCUCA: the entries for the “pre-steady-state target cleavage rate” value in experiment [1] and in experiment [2] were 0.229 ± 0.03 and 0.00466 ± 0.0036, respectively.
Turning to GGAGACCUUACUAUACAAUCUACUACCUCA, the “pre-steady-state target cleavage rate” value is 0.127 ± 0.01 in experiment [1] and 0.00599 ± 0.0041 in experiment [2].
On to GGAGUGGAUACUAUACAACCUACUACCUA, for which the “pre-steady-state target cleavage rate” value is 0.103 ± 0.014 in experiment [1] and 0.249 ± 0.092 in experiment [2].
As for GGAGACCUUACCUAUACAACCUACUACCUCA, the entries for the “pre-steady-state target cleavage rate” value in experiment [1] and in experiment [2] were 0.0629 ± 0.016 and 0.0117 ± 0.0057, respectively.
In the case of GGAGACCUUACAAUACAUCCUACUACCUCA, the “pre-steady-state target cleavage rate” value in experiment [1] came to 0.232 ± 0.021; in experiment [2], 0.00553 ± 0.004.
Regarding GGAGUGGAUACUAUACAGCCUACUACCUCA, the “pre-steady-state target cleavage rate” value in experiment [1] amounted to 0.147 ± 0.0093; in experiment [2], 0.216 ± 0.073.
GGAGUGGAAAGUAUACAACCUACUACCUCA: the “pre-steady-state target cleavage rate” value is 0.118 ± 0.0086 in experiment [1] and 0.00841 ± 0.0043 in experiment [2].
Turning to GGAGACCAUACUAUACAACCUACUUCCUCA, the figures for the “pre-steady-state target cleavage rate” value in experiment [1] and in experiment [2] were 0.114 ± 0.018 and 0.00455 ± 0.002, respectively.
For GGAGAGGAAACUAUACAACCUUCUACCUCA the same measures were 0.00762 ± 0.006 and 0.00297 ± 0.0027.
Regarding GGAGAGGAUACUAUAAAACCUACUACCUCA, the “pre-steady-state target cleavage rate” value turned out to be 0.181 ± 0.013 in experiment [1] and 0.00425 ± 0.0029 in experiment [2].
Consider GGAGACCUAUGUGAUACAACCUACUACCUCA, for which the results for the “pre-steady-state target cleavage rate” value in experiment [1] and in experiment [2] were 0.0354 ± 0.0073 and 0.0129 ± 0.0064, respectively.
For the sequence GGAGUGGAAACUUUACAACCUACUACCUCA, the “pre-steady-state target cleavage rate” value in experiment [1] was 0.179 ± 0.02; in experiment [2], 0.00583 ± 0.0037.
In the case of GGAGUGGAUACUAUUCAACCUACUAGCUCA, the “pre-steady-state target cleavage rate” value in experiment [1] came to 0.0538 ± 0.0095; in experiment [2], 0.0025 ± 0.0021.
Regarding GGAGAGGAUACUUAUACAACCUACUACCUCA, the “pre-steady-state target cleavage rate” value came out at 0.127 ± 0.012 in experiment [1] and 0.112 ± 0.045 in experiment [2].
For GGAGAGGAUACUAUACAACCUACUCCCUCA the same measures were 0.0191 ± 0.006 and 0.00429 ± 0.0017.
Regarding GGAGAGGAUACUAUACAACCUACGUACCUCA, the “pre-steady-state target cleavage rate” value in experiment [1] is 0.0773 ± 0.012; in experiment [2], 0.00321 ± 0.0014.
For GGAGACGAUACUAUAGAUCCUACUACCUCA, the figures for the “pre-steady-state target cleavage rate” value in experiment [1] and in experiment [2] were 0.224 ± 0.013 and 0.00498 ± 0.0016, respectively.
Consider GGAGACCAUACUAUACAACCUUCUACCUGA, for which the “pre-steady-state target cleavage rate” value in experiment [1] amounted to 0.00324 ± 0.0032; in experiment [2], 0.00624 ± 0.0044.
In the case of GGAGACCUUACUAUACAACCUACUACUUCA, the “pre-steady-state target cleavage rate” value in experiment [1] was determined as 0.116 ± 0.016; in experiment [2], 0.0046 ± 0.003.
With GGAGACCAUACUCAUACAACCUACUACCUCA, the “pre-steady-state target cleavage rate” value in experiment [1] is 0.119 ± 0.013; in experiment [2] it was 0.0108 ± 0.0052.
In the case of GGAGACGAUGACUAUACAACCUACUACCUCA, the “pre-steady-state target cleavage rate” value in experiment [1] is 0.151 ± 0.02; in experiment [2], 0.11 ± 0.039.
Take GGAGAGGAUACUAAACAACCUACUACCACA: the “pre-steady-state target cleavage rate” value was determined as 0.108 ± 0.011 in experiment [1] and 0.00277 ± 0.002 in experiment [2].
Turning to GGAGACGAUACUAUACAACCUACUACCUA, the entries for the “pre-steady-state target cleavage rate” value in experiment [1] and in experiment [2] were 0.151 ± 0.018 and 0.104 ± 0.038, respectively.
With GGAGAGGAUACUAUUCAACCUACAACCUCA, the figures for the “pre-steady-state target cleavage rate” value in experiment [1] and in experiment [2] were 0.0909 ± 0.01 and 0.00238 ± 0.0017, respectively.
For the sequence GGAGUGGAUACUAUACAACCUACUACCAUCA, the “pre-steady-state target cleavage rate” value in experiment [1] is 0.0921 ± 0.013; in experiment [2], 0.00588 ± 0.0026.
Take GGAGACGAUACUAUACAUCCAACUACCUCA: the “pre-steady-state target cleavage rate” value in experiment [1] came out at 0.00801 ± 0.0028; in experiment [2], 0.00562 ± 0.0029.
Consider GGAGUGGAUACUAUACAACGUACUACCACA, for which the “pre-steady-state target cleavage rate” value was found to be 0.0255 ± 0.0047 in experiment [1] and 0.00371 ± 0.00099 in experiment [2].
For GGAGACGAUACUAUACAUCCUACUACCACA the same measures were 0.334 ± 0.021 and 0.0049 ± 0.0017.
Consider GGAGACCUUACUAUACAAGCUACUAGCUCA, for which the “pre-steady-state target cleavage rate” value was determined as 0.0972 ± 0.02 in experiment [1] and 0.00451 ± 0.0043 in experiment [2].
With GGAGUGGAUACUAUAGAACCUACUACCUGA, the “pre-steady-state target cleavage rate” value in experiment [1] came to 0.0453 ± 0.0088; in experiment [2], 0.00222 ± 0.0011.
Consider GGAGACCAUACUAUACAACCUACUACCUUA, for which the “pre-steady-state target cleavage rate” value in experiment [1] was 0.22 ± 0.024; in experiment [2], 0.0127 ± 0.0048.
In the case of GGAGACCUAUGUAUACAACCUACUACCUUA, the “pre-steady-state target cleavage rate” value in experiment [1] amounted to 0.0696 ± 0.0086; in experiment [2], 0.00547 ± 0.0039.
For GGAGACGAUACUAUACAAUCUACUACCUCA the same measures were 0.131 ± 0.0093 and 0.00912 ± 0.0039.
With GGAGAGGAAACUAUACUACCUACUACCUCA, the “pre-steady-state target cleavage rate” value came out at 0.239 ± 0.025 in experiment [1] and 0.00544 ± 0.0027 in experiment [2].
Regarding GGAGACGAUACUAUACCAACCUACUACCUCA, the figures for the “pre-steady-state target cleavage rate” value in experiment [1] and in experiment [2] were 0.0605 ± 0.013 and 0.0123 ± 0.0043, respectively.
For “GGAGACCUAACUAUACAACCUACUACCUCC [g2:g21:cont:t1C]” the same measures were 0.175 ± 0.03 and 0.00701 ± 0.0033.
As for GGAGACGAUACUAUACAAACCUACUACCUCA, the “pre-steady-state target cleavage rate” value in experiment [1] came out at 0.00373 ± 0.0026; in experiment [2], 0.00846 ± 0.0032.
For GGAGACCUAACUAUACGACCUACUACCUCA the same measures were 0.0254 ± 0.011 and 0.00758 ± 0.0045.
For GGAGACCAUACUAUACUACCUACUACCACA the same measures were 0.217 ± 0.021 and 0.0069 ± 0.0053.
On to GGAGACCAUACUAUACAAGCUACUACGUCA, for which the “pre-steady-state target cleavage rate” value was determined as 0.139 ± 0.022 in experiment [1] and 0.00359 ± 0.0023 in experiment [2].
For the sequence GGAGAGGAUACUAUACAACCUACUACCUGCA, the results for the “pre-steady-state target cleavage rate” value in experiment [1] and in experiment [2] were 0.137 ± 0.012 and 0.00613 ± 0.0026, respectively.
On to GGAGACCUAUGUAGUACAACCUACUACCUCA, for which the “pre-steady-state target cleavage rate” value in experiment [1] turned out to be 0.00758 ± 0.0032; in experiment [2], 0.00368 ± 0.0031.
With GGAGAGGAAUCUAUACAACCUACUACCUCA, the “pre-steady-state target cleavage rate” value in experiment [1] stood at 0.199 ± 0.015; in experiment [2] it was 0.00943 ± 0.0056.
Consider GGAGACGAUACUAUACAACCUGCUACCUCA, for which the “pre-steady-state target cleavage rate” value came out at 0.0677 ± 0.008 in experiment [1] and 0.128 ± 0.046 in experiment [2].
In the case of GGAGACCAAAGUAUACAACCUACUACCUCA, the “pre-steady-state target cleavage rate” value in experiment [1] turned out to be 0.0438 ± 0.0093; in experiment [2], 0.0166 ± 0.0082.
Take GGAGACCAUACUUUACUACCUACUACCUCA: the “pre-steady-state target cleavage rate” value in experiment [1] turned out to be 0.129 ± 0.015; in experiment [2], 0.00371 ± 0.0032.
In the case of GGAGAGGAUACAAUACAACCUACAACCUCA, the “pre-steady-state target cleavage rate” value in experiment [1] came to 0.115 ± 0.015; in experiment [2], 0.00231 ± 0.0018.
For the sequence GGAGACGAUACUAUACAACCUAGCUACCUCA, the “pre-steady-state target cleavage rate” value in experiment [1] stood at 0.0598 ± 0.0083; in experiment [2] it was 0.00543 ± 0.0023.
With GGAGAGCGAUACUAUACAACCUACUACCUCA, the “pre-steady-state target cleavage rate” value in experiment [1] was 0.249 ± 0.02; in experiment [2], 0.0132 ± 0.006.
With GGAGACGUUAGUAUACAACCUACUACCUCA, the “pre-steady-state target cleavage rate” value in experiment [1] was found to be 0.119 ± 0.013; in experiment [2], 0.00686 ± 0.0036.

(Values after the supplement of paper PMC10338343.)
